ChEMBL document CHEMBL2218924, “A broad activity screen in support of a chemogenomic map for kinase signalling research and drug discovery” (Biochem J, 2013)

Key:
[1] = target: Ephrin type-A receptor 5 (Homo sapiens) (UniProt P54756); conditions: at 1 µM
[2] = target: Ephrin type-A receptor 5 (Homo sapiens) (UniProt P54756); conditions: at 10 µM
[3] = target: Ephrin type-A receptor 7 (Homo sapiens) (UniProt Q15375); conditions: at 1 µM
[4] = target: T1, Ephrin type-B receptor 1 (Homo sapiens) (UniProt P54762); conditions: at 1 µM
T1 sequence (whole entry): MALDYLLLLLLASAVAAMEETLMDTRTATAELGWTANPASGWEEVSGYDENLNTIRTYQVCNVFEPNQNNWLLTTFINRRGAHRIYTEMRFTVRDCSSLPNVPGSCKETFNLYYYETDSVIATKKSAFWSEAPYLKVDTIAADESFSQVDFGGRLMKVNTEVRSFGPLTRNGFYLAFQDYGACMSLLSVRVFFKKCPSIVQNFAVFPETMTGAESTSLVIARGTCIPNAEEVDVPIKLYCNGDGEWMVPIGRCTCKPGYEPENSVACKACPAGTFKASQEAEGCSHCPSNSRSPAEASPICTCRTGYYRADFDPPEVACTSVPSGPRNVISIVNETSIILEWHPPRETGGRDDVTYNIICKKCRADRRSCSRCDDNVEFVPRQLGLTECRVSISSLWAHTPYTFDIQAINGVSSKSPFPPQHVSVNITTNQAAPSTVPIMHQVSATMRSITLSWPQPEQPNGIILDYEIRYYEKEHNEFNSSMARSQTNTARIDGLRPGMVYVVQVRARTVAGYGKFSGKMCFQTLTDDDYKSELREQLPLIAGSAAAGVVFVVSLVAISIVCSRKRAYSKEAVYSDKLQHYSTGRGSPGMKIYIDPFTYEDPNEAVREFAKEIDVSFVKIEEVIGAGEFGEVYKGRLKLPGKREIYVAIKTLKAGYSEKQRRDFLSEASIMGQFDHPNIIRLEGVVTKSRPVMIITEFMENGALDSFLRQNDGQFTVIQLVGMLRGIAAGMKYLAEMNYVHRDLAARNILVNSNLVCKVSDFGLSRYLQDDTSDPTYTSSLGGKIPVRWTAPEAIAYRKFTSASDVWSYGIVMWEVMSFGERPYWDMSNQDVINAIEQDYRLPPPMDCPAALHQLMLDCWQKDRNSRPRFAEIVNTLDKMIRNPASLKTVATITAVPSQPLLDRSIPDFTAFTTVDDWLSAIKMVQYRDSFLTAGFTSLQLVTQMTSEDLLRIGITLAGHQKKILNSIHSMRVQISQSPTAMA

[5] = target: T2, Ephrin type-B receptor 2 (Homo sapiens) (UniProt P29323); conditions: at 1 µM
T2 sequence (whole entry): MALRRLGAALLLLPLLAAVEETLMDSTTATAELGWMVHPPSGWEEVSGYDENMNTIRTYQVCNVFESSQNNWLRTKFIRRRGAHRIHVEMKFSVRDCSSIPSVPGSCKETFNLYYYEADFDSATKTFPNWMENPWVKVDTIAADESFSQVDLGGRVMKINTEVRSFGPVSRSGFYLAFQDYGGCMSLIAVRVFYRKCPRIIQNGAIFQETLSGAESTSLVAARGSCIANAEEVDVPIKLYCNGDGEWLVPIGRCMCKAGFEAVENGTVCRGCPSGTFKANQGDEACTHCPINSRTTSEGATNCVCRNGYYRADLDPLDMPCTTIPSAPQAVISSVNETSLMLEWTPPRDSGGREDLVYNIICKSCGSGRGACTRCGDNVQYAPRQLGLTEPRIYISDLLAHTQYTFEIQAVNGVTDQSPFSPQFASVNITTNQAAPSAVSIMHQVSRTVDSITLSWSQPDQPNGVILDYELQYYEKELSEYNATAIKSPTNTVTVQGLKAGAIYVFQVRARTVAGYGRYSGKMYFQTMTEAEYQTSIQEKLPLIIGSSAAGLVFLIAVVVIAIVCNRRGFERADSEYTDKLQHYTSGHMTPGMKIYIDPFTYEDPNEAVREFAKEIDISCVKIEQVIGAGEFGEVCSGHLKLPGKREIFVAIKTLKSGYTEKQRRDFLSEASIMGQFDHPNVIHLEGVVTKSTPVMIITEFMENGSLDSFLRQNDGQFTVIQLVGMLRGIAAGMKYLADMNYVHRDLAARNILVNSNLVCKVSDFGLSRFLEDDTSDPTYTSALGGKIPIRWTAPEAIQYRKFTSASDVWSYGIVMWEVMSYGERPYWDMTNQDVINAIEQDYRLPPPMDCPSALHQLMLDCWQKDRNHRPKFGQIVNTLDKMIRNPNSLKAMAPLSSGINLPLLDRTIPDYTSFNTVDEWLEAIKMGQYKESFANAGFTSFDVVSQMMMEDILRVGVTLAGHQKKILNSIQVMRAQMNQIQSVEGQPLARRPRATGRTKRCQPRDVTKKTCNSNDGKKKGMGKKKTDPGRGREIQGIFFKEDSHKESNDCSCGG

[6] = target: Receptor tyrosine-protein kinase erbB-4 (Homo sapiens) (UniProt Q15303); conditions: at 10 µM
Sequence of Receptor tyrosine-protein kinase erbB-4 (Homo sapiens) (Q15303 whole entry): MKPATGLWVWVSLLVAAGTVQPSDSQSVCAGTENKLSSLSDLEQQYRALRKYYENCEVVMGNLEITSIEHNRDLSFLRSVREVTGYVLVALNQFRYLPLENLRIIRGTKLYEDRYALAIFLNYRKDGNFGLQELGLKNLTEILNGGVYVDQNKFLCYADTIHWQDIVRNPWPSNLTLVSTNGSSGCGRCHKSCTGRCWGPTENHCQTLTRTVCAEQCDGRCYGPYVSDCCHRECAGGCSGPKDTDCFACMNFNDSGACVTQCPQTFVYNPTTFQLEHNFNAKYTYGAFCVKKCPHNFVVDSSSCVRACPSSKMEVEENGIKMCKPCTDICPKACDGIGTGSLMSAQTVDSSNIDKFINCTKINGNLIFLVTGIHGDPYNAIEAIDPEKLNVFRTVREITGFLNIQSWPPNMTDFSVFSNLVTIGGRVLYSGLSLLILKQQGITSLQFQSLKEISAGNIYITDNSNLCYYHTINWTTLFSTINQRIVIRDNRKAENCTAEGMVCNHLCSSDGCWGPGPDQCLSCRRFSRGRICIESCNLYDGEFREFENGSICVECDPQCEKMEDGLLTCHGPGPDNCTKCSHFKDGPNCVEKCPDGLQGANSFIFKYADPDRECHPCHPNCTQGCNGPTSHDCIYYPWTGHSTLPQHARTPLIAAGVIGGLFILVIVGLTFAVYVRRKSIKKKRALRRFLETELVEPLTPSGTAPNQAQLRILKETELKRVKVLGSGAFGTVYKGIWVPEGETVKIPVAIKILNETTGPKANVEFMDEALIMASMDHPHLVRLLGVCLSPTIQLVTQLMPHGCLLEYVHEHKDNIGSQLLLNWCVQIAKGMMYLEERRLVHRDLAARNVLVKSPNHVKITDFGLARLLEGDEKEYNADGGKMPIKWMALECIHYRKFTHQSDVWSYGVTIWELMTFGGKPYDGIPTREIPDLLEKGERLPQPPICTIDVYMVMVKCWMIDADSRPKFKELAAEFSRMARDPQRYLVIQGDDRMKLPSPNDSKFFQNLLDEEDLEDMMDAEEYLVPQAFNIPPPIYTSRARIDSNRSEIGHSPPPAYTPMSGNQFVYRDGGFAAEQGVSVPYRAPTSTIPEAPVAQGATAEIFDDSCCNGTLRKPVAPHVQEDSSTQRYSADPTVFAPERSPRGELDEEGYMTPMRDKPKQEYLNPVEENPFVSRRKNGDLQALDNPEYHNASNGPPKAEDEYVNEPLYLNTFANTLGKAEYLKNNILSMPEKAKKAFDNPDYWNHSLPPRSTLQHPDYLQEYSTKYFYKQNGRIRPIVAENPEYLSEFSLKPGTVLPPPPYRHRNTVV

[7] = target: Ephrin type-A receptor 7 (Homo sapiens) (UniProt Q15375); conditions: at 10 µM
[8] = target: T1, Ephrin type-B receptor 1 (Homo sapiens); conditions: at 10 µM
[9] = target: T3, Ephrin type-B receptor 3 (Homo sapiens) (UniProt P54753); conditions: at 1 µM
T3 sequence (whole entry): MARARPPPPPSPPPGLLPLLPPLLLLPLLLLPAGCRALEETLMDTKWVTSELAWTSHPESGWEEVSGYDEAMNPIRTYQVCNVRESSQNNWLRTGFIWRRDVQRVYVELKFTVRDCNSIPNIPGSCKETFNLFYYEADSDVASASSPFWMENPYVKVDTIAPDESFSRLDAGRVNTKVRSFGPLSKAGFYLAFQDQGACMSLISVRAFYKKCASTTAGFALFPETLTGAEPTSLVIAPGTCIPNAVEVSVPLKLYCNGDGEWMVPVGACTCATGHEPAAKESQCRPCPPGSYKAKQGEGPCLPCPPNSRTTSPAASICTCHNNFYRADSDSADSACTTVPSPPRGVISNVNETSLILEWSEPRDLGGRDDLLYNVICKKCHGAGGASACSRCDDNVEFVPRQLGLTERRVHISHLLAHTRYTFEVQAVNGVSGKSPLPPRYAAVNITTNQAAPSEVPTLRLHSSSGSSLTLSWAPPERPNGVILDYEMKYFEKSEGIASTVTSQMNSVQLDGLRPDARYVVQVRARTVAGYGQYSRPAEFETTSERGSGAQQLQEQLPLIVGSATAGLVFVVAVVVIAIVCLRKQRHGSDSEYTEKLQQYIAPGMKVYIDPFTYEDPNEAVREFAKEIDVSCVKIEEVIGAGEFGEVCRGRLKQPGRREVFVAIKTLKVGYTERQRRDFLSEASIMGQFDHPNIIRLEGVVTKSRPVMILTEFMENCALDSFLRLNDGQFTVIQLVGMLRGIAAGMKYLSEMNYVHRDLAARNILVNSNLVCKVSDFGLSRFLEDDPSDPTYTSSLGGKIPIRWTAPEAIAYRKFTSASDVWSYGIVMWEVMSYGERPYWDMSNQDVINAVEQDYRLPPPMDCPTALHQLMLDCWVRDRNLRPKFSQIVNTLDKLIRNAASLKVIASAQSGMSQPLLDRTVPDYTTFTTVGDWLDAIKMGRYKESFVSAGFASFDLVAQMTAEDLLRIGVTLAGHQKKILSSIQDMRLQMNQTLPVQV

[10] = target: T4, Ephrin type-B receptor 4 (Homo sapiens) (UniProt P54760); conditions: at 1 µM
T4 sequence (whole entry): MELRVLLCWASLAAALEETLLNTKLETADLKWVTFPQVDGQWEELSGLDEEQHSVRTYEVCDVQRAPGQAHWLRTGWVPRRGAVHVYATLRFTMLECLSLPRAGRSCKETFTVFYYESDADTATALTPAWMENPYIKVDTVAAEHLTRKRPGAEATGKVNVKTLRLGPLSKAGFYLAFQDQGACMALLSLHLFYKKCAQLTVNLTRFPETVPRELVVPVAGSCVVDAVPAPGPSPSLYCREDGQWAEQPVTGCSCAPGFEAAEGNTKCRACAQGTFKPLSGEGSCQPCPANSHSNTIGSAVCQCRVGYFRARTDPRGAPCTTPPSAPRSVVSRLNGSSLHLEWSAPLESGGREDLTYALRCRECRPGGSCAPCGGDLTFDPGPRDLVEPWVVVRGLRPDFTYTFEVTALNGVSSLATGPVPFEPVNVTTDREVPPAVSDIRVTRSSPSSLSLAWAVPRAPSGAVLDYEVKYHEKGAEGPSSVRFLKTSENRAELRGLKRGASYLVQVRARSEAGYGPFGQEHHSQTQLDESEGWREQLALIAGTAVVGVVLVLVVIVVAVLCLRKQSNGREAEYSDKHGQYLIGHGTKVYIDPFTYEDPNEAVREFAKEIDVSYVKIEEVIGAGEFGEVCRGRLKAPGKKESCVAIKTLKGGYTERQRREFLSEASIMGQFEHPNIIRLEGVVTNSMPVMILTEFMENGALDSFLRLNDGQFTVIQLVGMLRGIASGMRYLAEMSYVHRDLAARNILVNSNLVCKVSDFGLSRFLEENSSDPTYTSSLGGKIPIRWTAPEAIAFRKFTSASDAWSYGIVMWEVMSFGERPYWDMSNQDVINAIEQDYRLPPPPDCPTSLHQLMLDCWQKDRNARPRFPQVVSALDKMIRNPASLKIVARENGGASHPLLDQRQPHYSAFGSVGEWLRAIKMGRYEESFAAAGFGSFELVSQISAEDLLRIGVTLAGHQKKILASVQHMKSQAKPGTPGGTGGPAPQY

[11] = target: T4, Ephrin type-B receptor 4 (Homo sapiens); conditions: at 10 µM
[12] = target: Receptor tyrosine-protein kinase erbB-4 (Homo sapiens) (UniProt Q15303); conditions: at 1 µM
[13] = target: Focal adhesion kinase 1 (Homo sapiens) (UniProt Q05397); conditions: at 1 µM
Sequence of Focal adhesion kinase 1 (Homo sapiens) (Q05397 2-1052 limits assumed): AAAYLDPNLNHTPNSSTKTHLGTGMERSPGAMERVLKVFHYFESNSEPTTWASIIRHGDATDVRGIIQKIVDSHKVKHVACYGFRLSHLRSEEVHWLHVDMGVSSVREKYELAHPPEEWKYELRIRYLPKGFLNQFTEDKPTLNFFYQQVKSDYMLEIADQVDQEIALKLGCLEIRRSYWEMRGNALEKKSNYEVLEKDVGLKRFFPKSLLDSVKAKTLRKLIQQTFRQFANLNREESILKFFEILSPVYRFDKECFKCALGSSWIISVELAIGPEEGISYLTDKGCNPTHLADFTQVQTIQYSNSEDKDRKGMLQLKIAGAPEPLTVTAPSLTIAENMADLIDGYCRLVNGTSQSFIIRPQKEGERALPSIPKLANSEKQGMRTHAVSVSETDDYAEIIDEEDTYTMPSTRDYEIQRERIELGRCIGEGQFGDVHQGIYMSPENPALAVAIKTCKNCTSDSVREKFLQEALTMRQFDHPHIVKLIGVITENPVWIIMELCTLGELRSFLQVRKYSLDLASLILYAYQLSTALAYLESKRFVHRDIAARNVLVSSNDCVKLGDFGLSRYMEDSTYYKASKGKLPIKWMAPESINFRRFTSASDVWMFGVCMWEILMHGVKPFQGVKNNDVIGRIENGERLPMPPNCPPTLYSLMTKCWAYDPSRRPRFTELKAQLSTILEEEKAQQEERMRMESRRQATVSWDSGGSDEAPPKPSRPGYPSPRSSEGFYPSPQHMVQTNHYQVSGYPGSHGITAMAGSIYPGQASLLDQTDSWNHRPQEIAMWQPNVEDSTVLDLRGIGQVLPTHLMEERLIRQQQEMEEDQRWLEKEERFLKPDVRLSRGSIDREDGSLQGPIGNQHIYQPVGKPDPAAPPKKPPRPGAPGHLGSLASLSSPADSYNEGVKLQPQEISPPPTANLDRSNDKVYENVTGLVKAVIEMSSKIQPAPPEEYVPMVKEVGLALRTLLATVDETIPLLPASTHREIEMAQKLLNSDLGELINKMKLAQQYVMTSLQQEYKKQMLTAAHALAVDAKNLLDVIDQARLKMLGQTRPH

Sequence of Ephrin type-A receptor 7 (Homo sapiens) (Q15375 28-998 limits assumed): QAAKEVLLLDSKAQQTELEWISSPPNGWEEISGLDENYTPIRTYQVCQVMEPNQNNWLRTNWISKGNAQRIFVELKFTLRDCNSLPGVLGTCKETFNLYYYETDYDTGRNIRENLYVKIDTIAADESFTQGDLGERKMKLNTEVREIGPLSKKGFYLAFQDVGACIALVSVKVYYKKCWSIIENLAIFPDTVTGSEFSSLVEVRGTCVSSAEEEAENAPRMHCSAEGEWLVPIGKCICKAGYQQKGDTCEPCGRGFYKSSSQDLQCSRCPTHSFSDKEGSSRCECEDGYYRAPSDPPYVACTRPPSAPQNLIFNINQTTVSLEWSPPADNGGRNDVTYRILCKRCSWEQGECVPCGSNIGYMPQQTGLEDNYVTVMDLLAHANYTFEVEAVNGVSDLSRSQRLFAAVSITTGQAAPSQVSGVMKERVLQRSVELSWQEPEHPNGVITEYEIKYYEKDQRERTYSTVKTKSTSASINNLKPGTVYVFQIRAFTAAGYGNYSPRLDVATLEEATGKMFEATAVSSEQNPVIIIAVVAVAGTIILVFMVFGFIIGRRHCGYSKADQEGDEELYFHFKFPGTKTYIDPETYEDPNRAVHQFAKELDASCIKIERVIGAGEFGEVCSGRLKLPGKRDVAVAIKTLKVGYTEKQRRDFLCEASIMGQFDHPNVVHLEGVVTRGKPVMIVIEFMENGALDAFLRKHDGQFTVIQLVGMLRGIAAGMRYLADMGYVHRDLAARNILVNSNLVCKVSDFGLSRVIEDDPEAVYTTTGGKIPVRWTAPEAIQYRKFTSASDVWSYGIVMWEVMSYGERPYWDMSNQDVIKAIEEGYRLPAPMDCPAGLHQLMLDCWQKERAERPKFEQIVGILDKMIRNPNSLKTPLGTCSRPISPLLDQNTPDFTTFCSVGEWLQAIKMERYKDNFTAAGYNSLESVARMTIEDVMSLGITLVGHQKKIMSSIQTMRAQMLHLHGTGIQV
Sequence of Ephrin type-A receptor 5 (Homo sapiens) (P54756 whole entry): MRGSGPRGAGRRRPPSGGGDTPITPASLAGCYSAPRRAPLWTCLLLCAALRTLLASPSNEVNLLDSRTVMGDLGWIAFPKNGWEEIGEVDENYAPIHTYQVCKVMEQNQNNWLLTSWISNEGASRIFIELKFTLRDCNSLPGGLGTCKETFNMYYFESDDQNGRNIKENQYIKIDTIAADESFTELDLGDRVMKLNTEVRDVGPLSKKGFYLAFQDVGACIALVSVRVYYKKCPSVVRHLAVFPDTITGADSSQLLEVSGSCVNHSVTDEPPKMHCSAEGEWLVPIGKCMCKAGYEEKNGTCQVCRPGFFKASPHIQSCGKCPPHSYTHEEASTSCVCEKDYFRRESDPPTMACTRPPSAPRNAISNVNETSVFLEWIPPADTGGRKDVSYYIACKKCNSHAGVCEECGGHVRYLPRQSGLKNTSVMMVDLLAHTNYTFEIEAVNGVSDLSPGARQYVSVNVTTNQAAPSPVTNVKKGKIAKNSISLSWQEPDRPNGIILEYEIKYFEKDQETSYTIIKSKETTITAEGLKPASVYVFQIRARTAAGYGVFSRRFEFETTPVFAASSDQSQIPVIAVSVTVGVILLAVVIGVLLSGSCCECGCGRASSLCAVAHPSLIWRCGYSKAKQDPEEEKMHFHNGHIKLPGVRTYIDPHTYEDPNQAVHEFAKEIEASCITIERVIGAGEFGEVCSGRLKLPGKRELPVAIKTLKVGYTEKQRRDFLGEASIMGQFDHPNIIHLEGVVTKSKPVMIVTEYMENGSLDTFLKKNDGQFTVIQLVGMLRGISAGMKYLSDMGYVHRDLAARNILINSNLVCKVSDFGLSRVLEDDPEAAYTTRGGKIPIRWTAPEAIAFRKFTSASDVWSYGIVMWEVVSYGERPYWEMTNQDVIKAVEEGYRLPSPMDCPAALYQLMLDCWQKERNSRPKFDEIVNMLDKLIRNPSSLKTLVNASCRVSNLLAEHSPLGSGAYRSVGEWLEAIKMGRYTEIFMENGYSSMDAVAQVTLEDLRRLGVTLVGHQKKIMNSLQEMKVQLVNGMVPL

Structure (SMILES)	residual activity [1] [%]	residual activity [2] [%]	residual activity [3] [%]	residual activity [4] [%]	residual activity [5] [%]	residual activity [6] [%]	residual activity [7] [%]	residual activity [8] [%]	residual activity [9]	residual activity [10] [%]	residual activity [11] [%]	residual activity [12] [%]	residual activity [13] [%]
O=c1c(-c2ccc(F)cc2)c(-c2ccncc2)[nH]n1-c1ccc(Cl)cc1	119	82	100	128	121	34							
O=C(c1ccccc1)c1ccc(N2CCOCC2)cc1O	118		79	96		96	86	95	115% (inactive)	117	116	95	139
